Source: the supplement of paper PMC3334620
The full ranking holds about 33,000 sequences; the median of “E-score (-0.5 to 0.5)” is about -0.054, and the highest 2% start at about 0.35. What follows is part of a selection rich in the highest values, with near analogues and random picks from the rest.

What follows are sequences tested against T1, Stb5 (UniProt P38699) (assay: PBM E-score (8-mer binding enrichment) (E-score (-0.5 to 0.5)); higher = stronger / more preferred TF binding). Details: protein concentration: 200 nM; construct: GST-full length.
T1 sequence: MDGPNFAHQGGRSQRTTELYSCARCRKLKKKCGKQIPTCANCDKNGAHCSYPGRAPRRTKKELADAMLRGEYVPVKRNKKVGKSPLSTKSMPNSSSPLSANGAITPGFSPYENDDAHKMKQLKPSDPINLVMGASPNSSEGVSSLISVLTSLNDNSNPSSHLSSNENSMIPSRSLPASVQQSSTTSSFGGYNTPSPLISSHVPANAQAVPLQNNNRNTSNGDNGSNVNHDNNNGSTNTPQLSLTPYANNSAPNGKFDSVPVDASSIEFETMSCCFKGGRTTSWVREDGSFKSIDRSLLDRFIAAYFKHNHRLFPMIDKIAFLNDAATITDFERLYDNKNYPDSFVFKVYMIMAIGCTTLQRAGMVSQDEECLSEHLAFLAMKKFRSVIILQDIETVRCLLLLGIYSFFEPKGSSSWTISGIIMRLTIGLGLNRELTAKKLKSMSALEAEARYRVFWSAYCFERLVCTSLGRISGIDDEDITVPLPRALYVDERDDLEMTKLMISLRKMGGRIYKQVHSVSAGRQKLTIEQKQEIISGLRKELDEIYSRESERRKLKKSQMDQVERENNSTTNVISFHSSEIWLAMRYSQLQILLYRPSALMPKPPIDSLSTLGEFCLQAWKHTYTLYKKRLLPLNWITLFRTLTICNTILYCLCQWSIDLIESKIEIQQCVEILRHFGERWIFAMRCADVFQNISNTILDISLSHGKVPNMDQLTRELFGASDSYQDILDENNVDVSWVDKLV
Outline: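 PURExpress in vitro transcription/translation supplied GST-tagged yeast transcription factors, either full-length or DNA-binding domain. Applied at about 100-200 nM to universal all-10-mer Agilent arrays double-stranded by primer extension, the bound protein was detected with fluorescent anti-GST. E-scores, modified Wilcoxon-Mann-Whitney statistics, were given by the Universal PBM Analysis Suite to ungapped eight-base words pooled with their reverse complements after masliner normalisation.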

| Sequence | PBM E-score |
| --- | --- |
| GCCGCCGA | 0.329 |
| AGCGGGAC | 0.303 |
| GGGATGTA | -0.0169 |
| GCACTCTA | -0.0909 |
| CGGACACA | 0.356 |
| ACGCTACG | -0.187 |
| AGTCCGAC | 0.436 |
| CGCGGTCA | 0.21 |
| CAACCCGG | 0.0495 |
| AAGCGCCG | 0.396 |
| TAGTAGGA | -0.0819 |
| ATCCCGAT | 0.238 |
| AGACCCGA | 0.287 |
| ATAAGGCG | -0.00531 |
| ACTTCGCT | -0.0885 |
| TTGGACAA | -0.195 |
| AGCACCGC | 0.461 |
| CACCGAAA | 0.305 |
| AGCGGCAA | 0.2 |
| ATTAAGAA | 0.0289 |
| CGAATAGC | 0.0153 |
| GAAACCCC | 0.353 |
| CTTCACAC | -0.0447 |
| GGTTGTCA | -0.0232 |
| AAGGGCAT | -0.336 |

| Sequence | PBM E-score |
| --- | --- |
| AGGCAATA | -0.0408 |
| AAAGCCCT | -0.125 |
| AAGACCAG | -0.107 |
| TCCCACAA | 0.0012 |
| ACGTTGTA | -0.0486 |
| ATACTATG | -0.0158 |
| AATCAATT | -0.151 |
| GGCCGACA | 0.327 |
| GGACGGAA | 0.133 |
| GAGCGGCC | 0.293 |
| CTCCGTCA | 0.297 |
| TGTATTAA | -0.0825 |
| TACACCGA | 0.414 |
| ATATTCCC | 0.372 |
| GGCTCGAC | -0.113 |
| AAGTAGGT | 0.00443 |
| CTACATGC | -0.179 |
| ACGGCGTG | 0.208 |
| AGGTGCGC | 0.0592 |
| GAACCATC | -0.135 |
| TATACCGA | 0.26 |
| CCTGCCCC | 0.0235 |
| CGGCGGAA | 0.348 |
| AGGCGGAA | 0.131 |
| AAGTTCCG | 0.373 |

| Sequence | PBM E-score |
| --- | --- |
| AGATAAGC | -0.142 |
| GACACCGA | 0.442 |
| CGGGCGGA | 0.359 |
| GCAAAGGC | 0.115 |
| CCGTTACC | 0.19 |
| TACCCCAA | -0.157 |
| ACACCTGT | 0.0542 |
| AACCCCAT | 0.156 |
| ATTCGCAC | 0.00083 |
| CGGAGCTC | 0.249 |
| GTAAGATA | 0.0697 |
| AAACTCTA | -0.134 |
| ACCCCGGC | 0.343 |
| AACCTCCG | 0.408 |
| AATTCCCA | -0.261 |
| ACCGGCAA | 0.241 |
| AGGCATCA | -0.202 |
| CGCGGCAC | 0.288 |
| CCCAGTAA | -0.198 |
| ATAATCCC | 0.389 |
| AGTTCAGC | -0.299 |
| ATGACCGG | 0.308 |
| GTCCACAC | 0.162 |
| ATCGGCGA | 0.272 |
| ACACACCT | -0.0405 |

| Sequence | PBM E-score |
| --- | --- |
| AGATTTTA | 0.0159 |
| ACCGGCAG | 0.277 |
| GGTGATCA | 0.0514 |
| GGAACCCC | 0.19 |
| GCGCGGAC | 0.292 |
| CGAGACTA | -0.0587 |
| GGGCGCTA | 0.0264 |
| ACCGACCG | 0.346 |
| CTTCTGTA | -0.09 |
| ATCCCCGC | 0.453 |
| ACTGGCCG | -0.0443 |
| CCATCGGG | 0.262 |
| CTCCGCTA | 0.349 |
| CATACCGG | 0.193 |
| TCTTTCAA | -0.0737 |
| AGCCTGCC | -0.229 |
| AATACCAG | -0.007 |
| ATCCGTTA | 0.197 |
| AAACGAAC | -0.193 |
| ATGCTCCC | -0.0728 |
| GATACCGC | 0.35 |
| CGCACCGA | 0.272 |
| AGTCGGCA | 0.325 |
| CACCGCCC | 0.41 |
| CGCCCCGC | 0.325 |

| Sequence | PBM E-score |
| --- | --- |
| CGGTAATA | 0.457 |
| AAGTCTGC | -0.211 |
| AGAAAGAG | -0.102 |
| CGGTTTTA | 0.41 |
| ATGAGCTC | -0.262 |
| ACACACCC | 0.0669 |
| CAGCCCCG | 0.267 |
| CACGACGG | 0.168 |
| GGGAGTCA | -0.163 |
| ATCCCCGG | 0.379 |
| TACAACCA | -0.0508 |
| GCCCTACC | -0.0725 |
| AAACCGAC | 0.222 |
| ACGGCGAT | 0.362 |
| CGGCTCTC | -0.0773 |
| CGGGTTTC | 0.273 |
| CAACACCA | -0.1 |
| GGGCGGAA | 0.241 |
| ACCGCGGG | 0.317 |
| ACGGTGTA | 0.348 |
| AAAGCTCG | -0.16 |
| ACCGGACT | 0.376 |
| CCGCGCGA | 0.168 |
| AATATCCG | 0.39 |
| AAAGGCCC | 0.274 |

| Sequence | PBM E-score |
| --- | --- |
| ATCGGCAC | 0.339 |
| TAGTCGGA | 0.355 |
| ACGCCGCC | 0.41 |
| ACAGTGAA | -0.147 |
| TAGGCCGA | 0.125 |
| CGCCTGTC | -0.0556 |
| ACGGGCCA | 0.169 |
| AAACCGAT | 0.121 |
| ATATCACA | -0.0666 |
| ACGGGGTA | 0.248 |
| GCCCGCCA | 0.284 |
| GGACTTAC | 0.358 |
| GTTACTTA | 0.0421 |
| CCGCCGCA | 0.301 |
| CCGCGCGC | 0.281 |
| TGCCTCCA | -0.237 |
| CATTTTAG | 0.189 |
| CGACTTAC | 0.0696 |
| CCCGTCGA | 0.206 |
| CGCCCCCG | 0.209 |
| AAGTGAAC | -0.129 |
| CGCCGGAC | 0.396 |
| AACGGATC | 0.16 |
| AACTCCCG | 0.248 |
| CGGATATC | 0.193 |

| Sequence | PBM E-score |
| --- | --- |
| AATGCGGA | 0.2 |
| GGGCGATA | 0.11 |
| AGGGAGAC | -0.0822 |
| CTGACTTC | 0.00183 |
| TAGGACAA | -0.287 |
| GACACCGC | 0.454 |
| CAAGCGGA | 0.223 |
| CGCGATCC | 0.0632 |
| GAGCCGAC | 0.201 |
| ACGACCCA | -0.191 |
| ATTGCAGA | -0.201 |
| CTGGGGCC | -0.0638 |
| TCGATCGA | -0.148 |
| ATGCCGTC | 0.352 |
| AAAAGGGT | -0.27 |
| CCGAGGAG | 0.0924 |
| GCCTAGGC | -0.0482 |
| CGGACCGA | 0.4 |
| GGGCGGAC | 0.408 |
| AGAGTTAA | -0.131 |
| AGGGCCGC | 0.36 |
| ACGGGGTC | 0.362 |
